Assay results reported in PubChem BioAssay AID686979 (National Center for Advancing Translational Sciences (NCATS), 2013).
Among all 420,000 compounds or so, about 50,000 (12%) were called active. Entries that show only a call come without a potency. Inconclusive results (about 26%) are left out. The call rests on the fitted dose curve; in most records, active means well fitted inhibition curve with a large enough effect; inconclusive means small, poorly fitted or top-dose-only effect; inactive means flat fitted curve, though single readings scatter. Many of the other results were omitted from the sample, so actives are more common in it than they were.

Experiment: qHTS for Inhibitors of human tyrosyl-DNA phosphodiesterase 1 (TDP1): qHTS in cells in presence of CPT; further: nearly all actives have a fitted effect of over 55% in size
Conditions: chicken DT40 Tdp1-/-;hTDP1 cells + 20 nM CPT, ATP luminescence, 48 h; series mostly up to 46.2 µM
How it was run: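 Chicken DT40 Tdp1-/- cells stably complemented with human TDP1 were seeded at 400 cells/well in medium containing 20 nM camptothecin, exposed to pin-transferred compounds, and grown at 37 °C for at least 48 hr. Viability was read as ATP luminescence.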
Potency means the concentration at half of the fitted maximal effect.

Row | SMILES | Potency
1 | Cc1nn(CC(=O)Nc2ccc(F)cc2)c(=O)c2ccccc12 | inactive
2 | CC1(C)Oc2ccc3ccc(=O)oc3c2/C(=N/O)C1=O | inactive
3 | COc1ccc(NC(=O)CN(C)CC(=O)Nc2cccc(C(F)(F)F)c2)cc1 | inactive
4 | CCCCNC(=O)CSc1nc2cc3c(cc2c(=O)n1CCCCCC(=O)NCc1ccc2c(c1)OCO2)OCO3 | inactive
5 | COc1ccc(C(=O)C2CCCN(C(=O)c3ccc(OC)o3)C2)c(C)c1 (stereo unspecified) | 20.6 µM (active)
6 | Nc1ncnc2c1ncn2C1CC(O)C(CO)O1 (stereo unspecified) | 1.16 µM (active)
7 | COCC(C)n1c(SCC(=O)NC2CCCCC2C)nc2ccccc2c1=O (stereo unspecified) | inactive
8 | COc1ccc(C(CNC(=O)c2ccc(OCc3cscn3)cc2)N2CCCC2)cc1 (stereo unspecified) | inactive
9 | O=S(=O)(Nc1ccc(OC(F)(F)F)cc1)c1cccc2nonc12 | inactive
10 | CC1CN(C(=O)c2ccccc2NS(=O)(=O)c2cccc([N+](=O)[O-])c2)CC(C)O1 (stereo unspecified) | inactive
11 | CCn1ccnc1C[C@@H]1COc2ccccc2O1 | inactive
12 | CC1CCN(c2oc(-c3ccccc3F)nc2C#N)CC1 | 16.4 µM (active)
13 | COc1ccc(S(=O)(=O)N2CCN(C(=O)c3cc(C)oc3C)CC2)cc1 | inactive
14 | CC[C@]1(c2ccccc2OC)C(=O)N(C(=O)OC)N1C(=O)OC | 20.6 µM (active)
15 | Cc1ccc2nc(S(=O)(=O)O)[nH]c2c1 | inactive
16 | Cc1ccc(Cc2c(C)nc3nc(SCC(=O)NCCN4CCOCC4)nn3c2C)cc1 | inactive
17 | C/C(=N\NC(=O)c1ccoc1C)c1ccccc1O | 10.3 µM (active)
18 | CC1(C(=O)NS(=O)(=O)c2ccc(C#N)cc2)CCN1C(=O)c1ccc(C2CCCCC2)cc1 (stereo unspecified) | inactive
19 | Cc1ccc(SC(CC(=O)c2ccc(C(C)(C)C)cc2)C(=O)O)cc1 (stereo unspecified) | 3.66 µM (active)
20 | C[C@@H]1CN([C@@H](C)CO)S(=O)(=O)c2ccc(-c3ccc(C(=O)N(C)C)cc3)cc2O[C@@H]1CN(C)Cc1ccccc1C(=O)O | inactive
21 | CCOC(=O)c1cnn2c(SC)ncnc12 | inactive
22 | COc1ccc(N2C(=O)CC(SC(C)C)C2=O)cc1 (stereo unspecified) | inactive
23 | CN(Cc1ccccc1)C(=O)COc1ccccc1 | inactive
24 | COc1ccc(N2C(=O)c3ccccc3NC2c2ccc(OC)c(CN3CCOCC3)c2)cc1 (stereo unspecified) | inactive
25 | COc1cccc(N(CC(=O)NC2CCCC2)C(=O)CCCC(=O)Nc2ccccn2)c1 | inactive
26 | C=CCCC(=O)Nc1nc(C)c(-c2csc(Nc3ccc(Cl)cc3)n2)s1 | 11.6 µM (active)

Row | SMILES | Potency
27 | NC(=O)COC(=O)c1cc(S(=O)(=O)N2CCN(c3ccccc3)CC2)ccc1Cl | inactive
28 | CC1CCN(CCCn2c(SCC(=O)NC3CCCC3)nc3ccccc3c2=O)CC1 | inactive
29 | CCC(=O)Nc1nnc(S(=O)(=O)N(CC(C)C)c2ccccc2)s1 | inactive
30 | O=S1(=O)CCN(Cc2ccccc2)CC1 | inactive
31 | CCOc1ccc(CNC(=O)c2cc(=O)[nH]c3ccc(S(=O)(=O)N4CCCCC4)cc23)cc1 | inactive
32 | Cc1ccc(NS(=O)(=O)c2ccc3c(c2)CC(=O)N3)cc1Cl | inactive
33 | Cc1csc2nc(COc3ccc(NC(=O)COc4ccccc4)cc3)cc(=O)n12 | inactive
34 | O=C(NCCc1nnc2ccc(SCC(=O)N3CCOCC3)nn12)c1ccccc1 | inactive
35 | c1ccc(-c2cnc(CN3CCN(c4ccccc4)CC3)o2)cc1 | inactive
36 | CCc1nc2ccc(C(=O)NCc3ccc(OC)cc3)cn2c1N(CC)Cc1cccc(Br)c1 | 23.1 µM (active)
37 | COc1ccccc1C(=O)NNC(=O)CCN1C(=O)/C(=C\c2ccccc2)SC1=S | inactive
38 | Cc1ccc(Cl)cc1NC(=O)CCC(=O)N1CC(C)Sc2ccccc21 (stereo unspecified) | 23.1 µM (active)
39 | O=C(C1CCN(CC2CCCCC2)CC1)N1CCCC1 | inactive
40 | FC(F)(F)c1cccc(Cc2noc(CN3CCC(N4CCCCC4)CC3)n2)c1 | inactive
41 | O=C(NCc1ccc(Cl)cc1)c1ccc2c(c1)nnn2C1CCCC1 | inactive
42 | CCN(CC)CCN(C(=O)c1ccc(S(=O)(=O)N2CCOCC2)cc1)c1nc2cc3c(cc2s1)OCCO3 | inactive
43 | CC(C)(C)C(=O)COC(=O)c1cc(S(=O)(=O)N2CCCCC2)ccc1N1CCOCC1 | inactive
44 | Cc1ccc2nc(N(CCN(C)C)C(=O)C3=COCCO3)sc2c1 | inactive
45 | Cc1c(C(=O)NCC2CCCN(C)C2)cnn1-c1nccc(-c2ccco2)n1 (stereo unspecified) | inactive
46 | COc1ccccc1C1/C(=C(/O)c2ccc(C)cc2)C(=O)C(=O)N1Cc1ccco1 (stereo unspecified) | inactive
47 | CNc1ncnc2ccc(-c3cccc(NS(C)(=O)=O)c3)cc12 | 11.6 µM (active)
48 | CN(C(=O)CSc1nnc(-c2c[nH]c3ccccc23)o1)C1CCS(=O)(=O)C1 (stereo unspecified) | inactive
49 | O=C1/C(=C/c2cccs2)CCc2ccccc21 | inactive
50 | Cc1cc(C)n(-c2nc(O)cc(=O)[nH]2)n1 | inactive
51 | CC(Oc1ccc2ccccc2c1)C(=O)NNC(=S)NC(=O)c1ccco1 (stereo unspecified) | 23.1 µM (active)
